In ChEMBL document CHEMBL3988442, “University of Dundee, Small-Polar-MMV Screening Library” (2021):
The whole screen tested about 69,000 compounds, of which about 420 (0.61%) showed an effect of 50% or more. The full list was thinned out, with strong results kept by preference.

Biological target: T1, Histidine--tRNA ligase (Leishmania infantum) (UniProt A4I591)
T1 sequence (whole entry): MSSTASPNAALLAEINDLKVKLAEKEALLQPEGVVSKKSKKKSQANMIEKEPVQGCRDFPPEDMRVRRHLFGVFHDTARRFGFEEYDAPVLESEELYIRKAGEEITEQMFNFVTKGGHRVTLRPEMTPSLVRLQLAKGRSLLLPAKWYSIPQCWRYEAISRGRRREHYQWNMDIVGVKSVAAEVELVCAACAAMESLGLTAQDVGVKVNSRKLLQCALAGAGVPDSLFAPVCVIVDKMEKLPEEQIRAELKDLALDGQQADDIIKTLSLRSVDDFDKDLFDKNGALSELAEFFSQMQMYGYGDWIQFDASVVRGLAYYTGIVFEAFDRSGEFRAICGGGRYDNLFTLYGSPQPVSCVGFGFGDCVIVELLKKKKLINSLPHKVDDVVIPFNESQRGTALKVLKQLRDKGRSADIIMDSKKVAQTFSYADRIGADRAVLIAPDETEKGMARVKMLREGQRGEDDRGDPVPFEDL
Test: Leishmania infantum Histidine tRNA synthetase (LdHisRS)
Format: functional
Parameters: scale not given: in the data most compounds retested in dose-response had high values
Conditions: 30 µM

SMILES | Percent Effect
NC[C@H]1CC[C@H](C(NC(=O)C2CC2)c2ccccn2)CC1 (stereo not given in full) | 18.8%
CS(=O)(=O)CCn1ccc(NC(=O)Cc2cccc(Cl)c2)n1 | 15.3%
CC(C)NC(=O)N1CC[C@H]2[C@H]1CCN2c1ncccn1 | 15.4%
CC(O)c1cccc(-n2c(CCC(=O)O)nc3ccccc32)c1 (stereo not given) | 40%
O=C(c1ccnnc1)N1CCO[C@H]2[C@@H](OCc3cccnc3)CC[C@@H]21 | 25.7%
Cc1ccc(NS(=O)(=O)c2cnn(Cc3ccccc3)c2)c(C(=O)O)c1 | 23.9%
CCN(Cc1nc2c(cnn2C)c(=O)[nH]1)Cc1ccco1 | 15.7%
CS(=O)(=O)N1C[C@H]2CCC[C@@]2(COc2ccccn2)C1 | 10.3%
O=C1CC(c2ccc(O)cc2)c2sc(C(=O)O)c(-c3ccccc3)c2N1 (stereo not given) | 20.8%
Cc1noc([C@H]2COC[C@H]3CN(C(=O)Cc4ccc(F)cc4)C[C@H]32)n1 | 9.62%
CCCOCC1CCN(C(=O)Cn2ncc(N3CCCC3)cc2=O)C1 (stereo not given) | -3.8%
Cc1noc(C)c1CN1CCO[C@H]2CN(C(=O)C3CCOCC3)C[C@H]21 | 7.96%
Cc1ccncc1C(=O)N1CC[C@@]2(O)CCN(C3CCCCC3)C[C@H]2C1 | 14.5%
Cc1cc(CC(C)Nc2nc(-c3cccnc3)nc3c2CNC3)[nH]n1 (stereo not given) | 22.9%
CC(C)C(=O)N1CC[C@H]2N(C)CC[C@@]2(C(=O)Nc2cccnc2)CC1 | 8.11%
CCCn1cc(NC(=O)c2ccc(S(C)(=O)=O)cc2)ccc1=O | 94.6%
CC(=O)c1ccc(C(=O)N2C[C@@H]3CC[C@H](C2)N(Cc2ccccc2)C3)s1 | 30.1%
CCCn1nc2c(cc1=O)CN(Cc1cc(C)on1)CC2 | 55.8%
Cc1cccc(C(=O)N2CC[C@@H]3CN(c4ncccn4)CCO[C@@H]3C2)c1 | 10%
O=C1[C@@H]2C[C@H](O)CCN2C(=O)CN1CCSc1ccccn1 | 17.6%
COCCN(C(=O)c1cnccn1)c1nc2c(s1)CCc1c-2cnn1C | 51%
CCNC(=O)N1CCc2ccc(NC(=O)NCc3ccsc3)cc21 | 31.7%
COCc1nc2cc(NCc3csc(C)n3)ccc2o1 | 29.5%
Cn1ccnc1Sc1ccc(S(N)(=O)=O)cn1 | 10.3%

SMILES | Percent Effect
Cc1noc(C)c1CNc1ccc2nc(C3CC3)sc2c1 | 75.9%
CCc1cc(C(C)Nc2nc(-c3cccnc3)nc3c2CNC3)on1 (stereo not given) | 17.1%
CNC(=O)[C@H]1C[C@@H]2CN(S(=O)(=O)c3cccc(F)c3)C[C@@H]2N1C | 28.6%
O=C1CO[C@H]2CN(S(=O)(=O)c3ccccc3)C[C@H]2N1Cc1ccccc1 | 25%
Cc1c(Cl)cccc1NC(=O)Cn1cc(C(=O)O)ccc1=O | 55%
CN(C)C[C@@H]1C[C@@H]2CN(C(=O)c3ccoc3)CC[C@@H]2N1CC1CC1 | 7.32%
COC[C@@]12CCO[C@@H]1CCN(C(=O)Cc1ccccc1F)C2 | 11.4%
Nc1cccnc1N1CCC(O)CC1 | 12.5%
Cc1cc(NC(=O)CN2CCc3nn(C)c(=O)cc3C2)on1 | 56.7%
Cc1nn(C)cc1C(=O)N1CCC(CSc2ccccc2)C1 (stereo not given) | 11%
Cc1cccc(-c2noc(CN3CCc4nn(C)c(=O)cc4C3)n2)c1 | 87.8%
Cc1ccc(CN2C[C@@H]3COC[C@@H](CC(=O)N4CCOCC4)[C@@H]3C2)s1 | 20.5%
CC(C)C1CCCN1C(=O)Nc1ccc(=O)n(C)c1 (stereo not given) | 119%
COc1cccc(C2C3=C(COC3=O)Nc3[nH]nc(C)c32)c1OC (stereo not given) | 16.7%
COc1cccc(N2CCN(Cc3ccc4occc4c3)CC2=O)c1 | 13.5%
c1ccc2sc(N3CCCN(c4ncnc5c4CCNC5)CC3)nc2c1 | 57.1%
CNC(=O)[C@@H]1COC[C@H]2CN(C(=O)c3ccc(C)c(F)c3)C[C@H]21 | 12.3%
c1cncc(N2CCCC3(CCN(CCN4CCCC4)CC3)C2)c1 | 15.3%
CC(=O)N1[C@H](CN(C)C)C[C@@H]2CN(c3ncc(F)cn3)CC[C@@H]21 | 14.5%
O=C(NC[C@H]1CCCC[C@H]1O)c1ccc2nc(-c3ccco3)[nH]c2c1 | 63.4%
Cc1ccc(F)cc1CC(=O)N1CC[C@@]2(O)CCNC[C@H]2C1 | 4.92%
O=C(CS(=O)(=O)Cc1csc(-c2ccc(F)cc2)n1)NCC1CC1 | 48.2%
O=C(NCc1ccco1)[C@@H]1CC[C@@H]2[C@@H](CCN2Cc2ccc(F)cc2)O1 | 69.9%
COCCN1C[C@@H]2CN(c3cnccn3)C[C@@H]2C1=O | 16%

SMILES | Percent Effect
COc1cccn(CC(=O)N(C)CCSC)c1=O | 32%
COc1ccc(C2CC(=O)NCc3nc(N(C)C)sc32)c(O)c1 (stereo not given) | 10.8%
Cc1nc(CN2C(=O)CC[C@@H]3[C@H]2CCN3C2CCOCC2)cs1 | 9.57%
O=C(NC[C@]12COC[C@H]1CN(Cc1nccs1)C2)c1ccsc1 | 0%
Cc1[nH]nc(CCC(=O)N2C[C@H]3CC[C@@H]2CN(C(=O)N(C)C)C3)c1C | 13.9%
CCCN(C(=O)c1ccc(-n2ccnn2)cc1)c1cccnc1 | 11.1%
COCC(=O)N1C[C@H]2CNC[C@@]2(C(=O)NCc2cc(C)n[nH]2)C1 | 1.43%
Cc1ccc(C(=O)N2CC[C@@]3(O)CCN(C(=O)N(C)C)C[C@H]3C2)cc1Cl | -2.13%
Cn1nc2c(cc1=O)CN(CC(=O)Nc1nccs1)CC2 | 48.2%
CN(C)C(=O)[C@H]1C[C@@H]2CCN(C3CCOCC3)C[C@@H]2O1 | 11.1%
Cc1ncc2c(n1)CN(CC1CCCCO1)CC2 (stereo not given) | 25.7%
Cc1ccc(CN2C[C@H](N(C)Cc3cncnc3)[C@H]3OCCC[C@H]32)o1 | 15.4%
Cc1csc(NC(=O)CN2CCc3nn(C)c(=O)cc3C2)n1 | 24.2%
Cn1cc(C(=O)N2CCCC2c2ccc3c(c2)OCCO3)ccc1=O (stereo not given) | 27.3%
Cn1cc(C(=O)N2CCCC2c2ccc3c(c2)OCO3)ccc1=O (stereo not given) | 12.1%
Cc1ccc(-n2cc(CN3CCN(C)[C@@H]4CS(=O)(=O)C[C@@H]43)cn2)cc1 | 11.4%
CC(C)N(C(=O)Cn1c(-c2ccco2)cc2cccnc21)C(C)C | 20.1%
Cc1ccc(NC(=O)Nc2c(O)oc3ccccc3c2=O)cc1C | 16.1%
Cn1cc(C(=O)N2C[C@@H]3CN(S(C)(=O)=O)CCO[C@@H]3C2)cn1 | 7.55%
O=C(Nc1nccs1)c1csc(NC2CCCC2)n1 | 66.3%
NCCc1cccc(CN2CCN(c3ccccc3)C(=O)C2)c1 | 55.7%
O[C@@H]1C[C@@](CNCc2ccccn2)(COc2cccnc2)C[C@@H]1O | 12.2%
